Experimental data taken from PubChem BioAssay AID624296 (National Center for Advancing Translational Sciences (NCATS), 2012).
Out of some 350,000 compounds screened, about 9,900 (2.8%) were called active. About 15% were inconclusive and are not listed. Calls follow the shape of the dose curve; as a rule, active = well fitted activation curve with a large enough effect; inconclusive = small, poorly fitted or top-dose-only effect; inactive = no such curve, though single readings can be large or run the other way. This excerpt belongs to a sample that is enriched for actives.

assay: A quantitative high throughput screen for small molecules that induce DNA re-replication in MCF 10a normal breast cells.; also: nearly all actives have a fitted effect of over 50% in size; as to activity, positive = re-replication: % of control where 0% means no effect; settings: MCF 10A DNA re-replication, Hoechst nuclear intensity, 48 h; series mostly up to 46.1 µM; activity, positive = re-replication: at the top concentration
Potency is read from the fitted curve at half-maximal effect.

Structure (SMILES) | activity, positive = re-replication | Potency
O=C(/C=C\c1ccc2c(c1)OCO2)NC1(C(=O)Nc2ccc3c(c2)OCCO3)CCCCC1 | 9.05% (inactive) | –
COC(=O)C1=C(C)NC(=S)NC1c1ccc(OCC(=O)N2CC(C)OC(C)C2)c(OC)c1 (stereo unspecified) | -2.89% (inactive) | –
CCc1nc(C)cn1S(=O)(=O)c1cc(OC)c(C)cc1C | 1.93% (inactive) | –
CCOC(=O)N1CCN(C(=O)C2CCCN(c3ncnc4c3sc3cccc(F)c34)C2)CC1 (stereo unspecified) | 8.33% (inactive) | –
Cc1ccc(C(=O)/C=C/c2c(C)nn(-c3ccccc3)c2Cl)cc1 | – | 16.4 µM (active)
COc1ccc(NC(=O)CSc2nnc(C3CC3)n2C)cc1S(=O)(=O)N1CCCCC1 | -2.92% (inactive) | –
C=CC[C@@H](CC(=O)N[C@H](CO)Cc1ccccc1)C(=O)N[C@H](C)COC(=O)[C@@H](CC=C)Cc1ccc(F)cc1 | 17.3% (inactive) | –
Cc1sc(NC(=O)C2=COCCO2)c(C#N)c1C | 1.25% (inactive) | –
NC(CSC1(c2ccccc2)c2ccccc2-c2ccccc21)C(=O)O (stereo unspecified) | 1.81% (inactive) | –
CC(=O)N/N=C/c1cc2c(cc1[N+](=O)[O-])OCO2 | -33.2% (inactive) | –
CCOc1ccc(N2C(=O)CC(N(O)c3ccccc3)C2=O)cc1 (stereo unspecified) | 13.9% (inactive) | –
CCc1ccccc1OCC(=O)Nc1ccc2c(c1)OCCO2 | 3.44% (inactive) | –
O=C(OCC(=O)N1CCCCCC1)c1cnc(Cl)c(Cl)c1 | 7.44% (inactive) | –
COc1ccccc1CCNC(=O)C(=O)NCCC1CCCCN1S(=O)(=O)c1cccs1 (stereo unspecified) | -15.6% (inactive) | –
CCCCCCCCCCOC(=O)Cn1c(COc2ccc(C)cc2)[n+](C)c2ccccc21 | – | 23.1 µM (active)
CC(=O)Nc1ccc(OCC(=O)NCc2ccc(C)cc2)cc1 | – | 1.16 µM (active)
CCCc1nc2c(c(=O)c3ccccc3n2C)c(=O)n1C1CCCCCC1 | – | 14.6 µM (active)
Cc1ccc(NC(=O)C2CCC(C(C)(C)C)CC2)cc1S(=O)(=O)N1CCOCC1 (stereo unspecified) | – | 18.4 µM (active)
CC(=O)c1c(OCC(=O)N(C)C2CCCCC2)ccc2c(C)cc(=O)oc12 | -5.05% (inactive) | –
Cc1cccn2c(=O)c3cc(C(=O)NCC4CCCO4)c(=N)n(Cc4ccc(F)cc4)c3nc12 (stereo unspecified) | – | 1.84 µM (active)
Cc1cc(C)cc(OCc2nnc(SCC(=O)Nc3ccccc3)o2)c1 | -182% [at 0.0737 µM] (inactive) | –
Cc1cc(C)cc(-c2nnc(SCC(=O)NC3CC3)o2)c1 | -7.62% (inactive) | –
CC1CCc2c(sc3nc4n(c(=O)c23)CCS4)C1 (stereo unspecified) | 4.82% (inactive) | –
CC[C@]1(C(=O)OC)[C@H]2C(=O)N(Cc3ccccc3)C(=O)[C@H]2[C@H]2CN=C(SCc3ccc(Cl)cc3)N21 | 4.81% (inactive) | –
CC(=O)Nc1ccc(/C=N/Nc2ccc(C(=O)c3c(C)cc4ccccn34)cc2[N+](=O)[O-])cc1 | -1.8% (inactive) | –
O=C(OCc1cc(=O)n2ccsc2n1)C1(c2ccc(Cl)cc2)CC1 | 3.97% (inactive) | –

Structure (SMILES) | activity, positive = re-replication | Potency
Cc1ccc(Br)c(NS(=O)(=O)c2cccc(C(=O)N3CCNC(=O)C3)c2)c1 | -1.92% (inactive) | –
O=C(Cc1ccc(Br)cc1)N1CCN(c2ccccn2)CC1 | 24.3% (inactive) | –
Cc1nnc(SCC(=O)N2CCN(c3ccccc3)CC2)n1-c1ccccc1 | 8.74% (inactive) | –
CCC1(CC)NC(=O)N(CC(=O)OCC(=O)c2cc(C)c(C)cc2C)C1=O | 3.4% (inactive) | –
CCC(=O)Nc1ccc(Nc2nc(Cl)nc(Nc3ccc(NC(=O)CC)cc3)n2)cc1 | 0.0779% (inactive) | –
CC(C)CCSc1ncnc2c1oc1nc3c(cc12)COC(C)(C)C3 | – | 5.8 µM (active)
CN(CC(=O)Nc1ccc(F)cc1)C(=O)c1ccc(-c2ccc(Cl)cc2)o1 | 1.65% (inactive) | –
CN1c2ccc([N+](=O)[O-])cc2C(C)(C)C12C=Cc1cc(C(=O)O)ccc1O2 (stereo unspecified) | -11.9% (inactive) | –
Cn1c(=O)c2c(ncn2CC(COCc2ccccc2Cl)OCc2ccccc2Cl)n(C)c1=O (stereo unspecified) | – | 13 µM (active)
Cc1ccc(NC(=O)N2CCC(c3nc4c(nnn4Cc4c(F)cccc4Cl)c(=O)[nH]3)CC2)cc1 | -3.7% (inactive) | –
C[n+]1cccc(C(=O)O)c1 | -1.63% (inactive) | –
COc1ccc(-c2csc(NC3OC(=O)c4ccccc43)n2)cc1 (stereo unspecified) | – | 11.6 µM (active)
CC(=O)NCCC(=O)Nc1nc(C)c(Cc2ccc3c(c2)OCO3)s1 | 6.4% (inactive) | –
O=C(NCc1ccncc1)C(=O)NCC1OCCN1S(=O)(=O)c1ccc(Br)cc1 (stereo unspecified) | – | 18.4 µM (active)
CCc1ccc2c(c1)C(c1ccc([N+](=O)[O-])cc1)=NNC(c1ccccc1)=N2 | 1.73% (inactive) | –
Cc1c(NC(=O)CN(C)CC(=O)Nc2ccc(F)c(F)c2F)c(=O)n(-c2ccccc2)n1C | -0.806% (inactive) | –
CC(CC(=O)O)C(=O)c1ccc(Cl)c([N+](=O)[O-])c1 (stereo unspecified) | 3.61% (inactive) | –
Cc1c(O)c(C)c2c(c1O)C(=O)C[C@@H](c1ccccc1)O2 | 26.4% (inactive) | –
O=C(CSc1ccccc1)Nc1cc(Cl)ccc1Oc1ccccc1 | 9.71% (inactive) | –
COC(=O)c1ccc(C(=O)NC2CC(C)(C)Cc3c2cnn3-c2ccc(F)cc2)nc1 (stereo unspecified) | – | 20.6 µM (active)
Cc1ccc(OCCNC(=O)CN2C(=O)NC3(CCCC3)C2=O)cc1 | 11.1% (inactive) | –
CCCCNc1nc2c(c(=O)n(C)c(=O)n2C)n1Cc1cccc(OC)c1 | 22.9% (inactive) | –
CCOC(=O)N1CCN(C(=O)CSc2nc(C)nc3c2c(=O)n(C)c(=O)n3C)CC1 | – | 0.651 µM (active)
O=[N+]([O-])c1ccc(C=NN=Cc2ccc([N+](=O)[O-])cc2)cc1 | -0.0464% (inactive) | –
C[C@H](O)[C@@H]1C(=O)N2CCc3ccc(N4CCOCC4)cc3[C@@H]2C[C@@H]1N(C)C(=O)C(C)(C)C | -15.5% (inactive) | –
